Records with an inconclusive call do not appear. Calls of active or inactive are those of the source. Rule for the calls, unless noted: active = hit-call score of the fitted dose curve at least 0.9, where 1 is the maximum; inactive = score below 0.9.
What was measured:
[1] = molecular target: Nuclear respiratory factor 1 (Homo sapiens) (UniProt Q16656); assay: ATG_NRF1_CIS: Attagene CIS-FACTORIAL HepG2 Assay for human Nuclear Respiratory Factor 1 (NRF1) Orphan Gene (AID 2282987); conditions: HepG2 NRF1 cis-element reporter, Attagene multiplex; actives raise or lower the signal
Chain of Nuclear respiratory factor 1 (Homo sapiens) (Q16656 whole entry, looked up, the tested form may be a part): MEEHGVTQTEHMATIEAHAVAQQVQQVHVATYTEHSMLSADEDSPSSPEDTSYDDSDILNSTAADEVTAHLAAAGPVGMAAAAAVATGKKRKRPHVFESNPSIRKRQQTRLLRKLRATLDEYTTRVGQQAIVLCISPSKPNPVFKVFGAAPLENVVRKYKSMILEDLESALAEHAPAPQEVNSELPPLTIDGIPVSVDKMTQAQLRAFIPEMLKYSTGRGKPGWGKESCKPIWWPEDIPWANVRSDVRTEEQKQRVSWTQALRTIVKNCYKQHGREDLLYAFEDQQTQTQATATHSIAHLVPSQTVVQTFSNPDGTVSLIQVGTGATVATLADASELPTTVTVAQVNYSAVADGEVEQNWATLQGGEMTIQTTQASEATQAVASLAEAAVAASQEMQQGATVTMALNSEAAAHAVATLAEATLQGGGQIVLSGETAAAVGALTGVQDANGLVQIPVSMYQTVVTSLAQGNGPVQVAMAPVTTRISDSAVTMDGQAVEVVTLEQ
Outline: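 Cells (HepG2, transient MRTU transfection) are exposed to compound for 24 h, then RNA isolated and reporter mRNA amplified and fluorescently labelled. Fragments are separated by capillary electrophoresis; signal change is fitted bidirectionally relative to DMSO.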

[2] = ATG_NFI_CIS: Attagene CIS-FACTORIAL HepG2 Assay for human Nuclear Factor I (NFI) (AID 2282989); conditions: HepG2 cis-regulatory reporter, NFI response element transcription; actives raise or lower the signal
Outline: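 Transient MRTU transfection of HepG2 → 24 h chemical dosing → total RNA, oligo(dT) RT → PCR, 6-FAM primer extension, HpaI cut → capillary electrophoresis. Endpoint fitted bidirectionally relative to DMSO.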

[3] = molecular target: Myc proto-oncogene protein (Homo sapiens) (UniProt P01106); assay: ATG_Myc_CIS: Attagene CIS-FACTORIAL HepG2 Assay for human Myelocytomatosis (Myc) Proto-Oncogene Transcription Factor (AID 2282990); conditions: HepG2, Attagene cis-reporter transcription factor activity; actives raise or lower the signal
Chain of Myc proto-oncogene protein (Homo sapiens) (P01106 whole entry, looked up): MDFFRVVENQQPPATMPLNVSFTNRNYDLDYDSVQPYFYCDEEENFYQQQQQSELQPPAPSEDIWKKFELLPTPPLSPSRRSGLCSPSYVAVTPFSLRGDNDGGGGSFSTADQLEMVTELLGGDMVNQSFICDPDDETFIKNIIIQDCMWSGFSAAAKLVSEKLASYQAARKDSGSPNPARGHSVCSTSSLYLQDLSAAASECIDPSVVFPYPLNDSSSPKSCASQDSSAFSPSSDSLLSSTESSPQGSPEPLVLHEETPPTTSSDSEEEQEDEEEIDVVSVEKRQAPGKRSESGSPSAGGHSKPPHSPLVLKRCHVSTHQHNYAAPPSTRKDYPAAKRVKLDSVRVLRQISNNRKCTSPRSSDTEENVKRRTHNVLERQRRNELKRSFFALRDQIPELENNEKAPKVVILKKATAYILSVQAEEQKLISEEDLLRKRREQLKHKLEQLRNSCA
Outline: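 HepG2, transient MRTU transfection (cis promoters, endogenous TFs); 24 h dosing; TriZol RNA → oligo(dT) RT → PCR → 6-FAM primer extension → HpaI cut → CE. Bidirectional fit vs DMSO.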

[4] = ATG_NF_kB_CIS: Attagene CIS-FACTORIAL HepG2 Assay for human Nuclear Factor Kappa B (NF-kB) (AID 2282991); conditions: HepG2 Attagene cis-factorial NF-kB reporter mRNA; actives raise or lower the signal
Outline: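 Measures mRNA induction of an NF-kB-responsive cis-element reporter in HepG2 cells transfected with multiple reporter units, sampled 24 h post-dosing; quantified by fluorescence after RT-PCR and capillary electrophoresis, fitted for activation or inhibition against DMSO.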

[5] = ATG_NRF2_ARE_CIS: Attagene CIS-FACTORIAL HepG2 Assay for human Nuclear Factor Erythroid 2 Related Factor 2 (NFR2) response to Antioxidant Response Elements (ARE) (AID 2282992); conditions: HepG2 Attagene ARE/NRF2 reporter, transcription factor activity; actives raise or lower the signal
Outline: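 Using transiently transfected HepG2 cells exposed for 24 h, reporter mRNA levels were determined by RT-PCR with fluorescent primer extension and capillary electrophoresis, analysed for gain or loss of signal against DMSO.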

[6] = ATG_Oct_MLP_CIS: Attagene CIS-FACTORIAL HepG2 Assay for human Octamer-Binding Transcription Factor (Oct) (AID 2282993); conditions: HepG2 Attagene cis-factorial Oct reporter, mRNA; actives raise or lower the signal
Outline: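 Transient MRTU transfection of HepG2 → 24 h compound treatment → RNA isolation, reverse transcription, PCR → 6-FAM primer extension, HpaI digest → capillary electrophoresis. Activity fitted both directions against DMSO.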

[7] = molecular target: Cellular tumor antigen p53 (Homo sapiens) (UniProt P04637); assay: ATG_p53_CIS: Attagene CIS-FACTORIAL HepG2 Assay for human p53 Transcription Factor (AID 2282994); conditions: HepG2 p53 cis-element reporter, Attagene mRNA; actives raise or lower the signal
Chain of Cellular tumor antigen p53 (Homo sapiens) (P04637 whole entry, looked up, the tested form may be a part): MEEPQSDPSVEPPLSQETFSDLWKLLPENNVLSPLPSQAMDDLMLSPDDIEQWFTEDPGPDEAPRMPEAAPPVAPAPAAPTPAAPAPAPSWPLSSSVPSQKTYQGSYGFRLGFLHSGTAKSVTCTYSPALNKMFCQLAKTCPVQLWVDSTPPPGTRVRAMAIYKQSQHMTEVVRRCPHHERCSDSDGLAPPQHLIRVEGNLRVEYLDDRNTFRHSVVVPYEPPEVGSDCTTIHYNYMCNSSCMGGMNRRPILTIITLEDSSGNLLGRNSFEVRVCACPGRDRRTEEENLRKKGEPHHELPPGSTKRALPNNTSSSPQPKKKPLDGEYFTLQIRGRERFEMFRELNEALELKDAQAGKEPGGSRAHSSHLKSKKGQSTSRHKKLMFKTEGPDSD
Outline: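 In HepG2 cells, reporter transcription units under cis-regulatory promoters were transiently introduced. Following 24 h treatment, RNA was processed to labelled, digested cDNA fragments read by capillary electrophoresis; fitting was bidirectional versus DMSO.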

[8] = BSK_3C_TissueFactor: BioMAP Diversity Plus: 3C Assay for Tissue Factor Biomarker Activity (AID 2282997); conditions: BioMAP 3C HUVEC, tissue factor biomarker readout; actives raise or lower the signal
Outline: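 HUVEC, 3C system, 24 h post-dose; Tissue Factor by ELISA; bidirectional fit vs DMSO baseline.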

[9] = BSK_3C_uPAR: BioMAP Diversity Plus: 3C Assay for Urokinase-type plasminogen activator receptor (uPAR) Biomarker Activity (AID 2282998); conditions: BioMAP 3C HUVEC, uPAR biomarker ELISA; actives raise or lower the signal
Outline: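 ELISA readout of uPAR on human vascular endothelium (umbilical vein primary cells), taken 24 h after chemical dosing. Increases and decreases are both fitted relative to DMSO vehicle.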

[10] = BSK_3C_VCAM1: BioMAP Diversity Plus: 3C Assay for Vascular cell adhesion molecule 1 (VCAM1) Biomarker Activity (AID 2282999); conditions: BioMAP 3C HUVEC, VCAM1 ELISA, cytokine-stimulated; actives raise or lower the signal
Outline: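 Activity fitted in both directions relative to DMSO, with ELISA measurement of the surface marker on primary HUVEC (3C) at 24 h post-treatment; parallel SRB staining (0.1% SRB, TCA-fixed, 560 nm) flagged overt cytotoxicity.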

[11] = BSK_4H_Eotaxin3: BioMAP Diversity Plus: 4H Assay for Eotaxin 3 Biomarker Activity (AID 2283000); conditions: primary human endothelial cells (HUVEC); actives raise or lower the signal;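 note: CCL26 protein level quantified by ELISA in parallel with SRB cytotoxicity check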
Outline: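 Readout is Eotaxin-3 (CCL26) level by ELISA in primary human umbilical vein endothelial cells harvested 24 h after chemical exposure; activity fitted in both directions against DMSO control.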

[12] = read-out: Intercellular Adhesion Molecule 1 (ICAM1), ICAM1 (gene 3383); assay: BSK_3C_ICAM1: BioMAP Diversity Plus: 3C Assay for Intercellular Adhesion Molecule 1 (ICAM1) Biomarker Activity (AID 2283003); conditions: primary human endothelial cells (HUVEC); actives raise or lower the signal
Outline: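 ELISA read-out of ICAM-1; HUVEC (primary human), 3C system, 24 h post-dosing; bidirectional fit vs DMSO baseline.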

[13] = BSK_3C_Proliferation: Cell Proliferation Assessment in the BioMAP Diversity Plus: 3C Assay (AID 2283006); conditions: primary human endothelial cells (HUVEC)
Outline: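 HUVEC, sub-confluent; 48 h chemical exposure; 10% TCA fix, 0.1% SRB stain, A560 total protein. Gain or loss of signal fitted both directions vs DMSO control.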

[14] = molecular target: Nuclear receptor subfamily 1 group I member 2 (Homo sapiens) (UniProt O75469); assay: ATG_PXR_TRANS: Attagene TRANS-FACTORIAL HepG2 Assay for human Pregnane X Receptor (PXR) (AID 2283008; active = hit-call score of the fitted dose curve at least 0.9, where 1 is the maximum)
Chain of Nuclear receptor subfamily 1 group I member 2 (Homo sapiens) (O75469 whole entry, looked up, the tested form may be a part): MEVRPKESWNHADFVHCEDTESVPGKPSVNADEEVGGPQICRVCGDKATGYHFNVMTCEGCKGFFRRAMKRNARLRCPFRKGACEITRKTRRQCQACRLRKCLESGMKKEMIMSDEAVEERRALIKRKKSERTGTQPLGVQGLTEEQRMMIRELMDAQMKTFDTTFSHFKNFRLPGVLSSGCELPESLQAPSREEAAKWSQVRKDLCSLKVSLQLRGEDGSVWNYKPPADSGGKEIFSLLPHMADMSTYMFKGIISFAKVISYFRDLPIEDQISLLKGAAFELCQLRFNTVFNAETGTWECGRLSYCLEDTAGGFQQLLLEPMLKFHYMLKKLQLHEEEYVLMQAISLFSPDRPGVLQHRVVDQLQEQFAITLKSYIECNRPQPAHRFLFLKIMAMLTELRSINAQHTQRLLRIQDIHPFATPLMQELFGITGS
Outline: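 Multiplexed TRANS reporter panel in HepG2; this component tracks PXR-Gal4-driven reporter mRNA after 24 h dosing, measured by RT-PCR with capillary electrophoresis fluorescence, fitted against DMSO.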

[15] = molecular target: human Peroxisome Proliferator-activated Receptor alpha (PPARa), PPARA (gene 5465) (UniProt Q07869); assay: ATG_PPARa_TRANS: Attagene TRANS-FACTORIAL HepG2 Assay for human Peroxisome Proliferator-activated Receptor alpha (PPARa) (AID 2283001; active = hit-call score of the fitted dose curve at least 0.9, where 1 is the maximum)
Chain of human Peroxisome Proliferator-activated Receptor alpha (PPARa), PPARA (gene 5465) (Q07869 whole entry, looked up, the tested form may be a part): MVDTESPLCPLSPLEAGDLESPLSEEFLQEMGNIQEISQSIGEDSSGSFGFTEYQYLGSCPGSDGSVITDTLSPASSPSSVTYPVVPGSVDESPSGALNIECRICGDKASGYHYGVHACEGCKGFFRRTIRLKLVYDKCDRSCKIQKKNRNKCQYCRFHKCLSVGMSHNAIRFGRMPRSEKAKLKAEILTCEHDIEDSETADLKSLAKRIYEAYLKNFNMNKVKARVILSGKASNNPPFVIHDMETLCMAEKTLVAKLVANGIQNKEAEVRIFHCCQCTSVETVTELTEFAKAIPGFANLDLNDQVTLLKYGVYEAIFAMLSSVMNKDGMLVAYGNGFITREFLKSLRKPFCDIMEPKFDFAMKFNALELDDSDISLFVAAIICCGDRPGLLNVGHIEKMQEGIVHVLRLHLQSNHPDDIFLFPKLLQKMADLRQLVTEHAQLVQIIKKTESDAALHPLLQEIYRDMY
Outline: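 Transfected HepG2 cells treated with test chemical for 24 h. RNA isolated, reverse-transcribed with oligo(dT), PCR-amplified, FAM-labelled and HpaI-digested. Fragments sized by capillary electrophoresis; gain-of-signal fit relative to DMSO.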

[16] = molecular target: human Peroxisome Proliferator-activated Receptor delta (PPARd), PPARD (gene 5467) (UniProt Q03181); assay: ATG_PPARd_TRANS: Attagene TRANS-FACTORIAL HepG2 Assay for human Peroxisome Proliferator-activated Receptor delta (PPARd) (AID 2283002; active = hit-call score of the fitted dose curve at least 0.9, where 1 is the maximum)
Chain of human Peroxisome Proliferator-activated Receptor delta (PPARd), PPARD (gene 5467) (Q03181 whole entry, looked up, the tested form may be a part): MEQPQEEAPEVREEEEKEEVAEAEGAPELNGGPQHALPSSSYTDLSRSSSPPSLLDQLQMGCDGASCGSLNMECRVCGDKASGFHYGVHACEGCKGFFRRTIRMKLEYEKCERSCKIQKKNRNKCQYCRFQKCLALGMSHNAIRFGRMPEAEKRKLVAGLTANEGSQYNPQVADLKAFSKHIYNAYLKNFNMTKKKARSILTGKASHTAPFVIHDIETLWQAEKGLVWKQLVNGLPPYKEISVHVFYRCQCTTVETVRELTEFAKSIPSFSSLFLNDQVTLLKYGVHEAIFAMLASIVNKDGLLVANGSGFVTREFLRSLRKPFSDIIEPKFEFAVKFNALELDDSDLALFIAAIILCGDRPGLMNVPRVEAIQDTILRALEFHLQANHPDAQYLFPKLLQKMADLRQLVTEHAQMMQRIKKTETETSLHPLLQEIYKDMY
Outline: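 Transient HepG2 transfection (multiple GAL4-UAS RTUs, chimeric receptor-Gal4); 24 h dosing; total RNA → oligo(dT) RT → PCR → 6-FAM primer extension → HpaI cut → CE. Positive direction vs DMSO.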

[17] = molecular target: Retinoic acid receptor alpha (Homo sapiens) (UniProt P10276); assay: ATG_RARa_TRANS: Attagene TRANS-FACTORIAL HepG2 Assay for human Retinoic Acid Receptor alpha (RARa) (AID 2283005; active = hit-call score of the fitted dose curve at least 0.9, where 1 is the maximum)
Chain of Retinoic acid receptor alpha (Homo sapiens) (P10276 whole entry, looked up, the tested form may be a part): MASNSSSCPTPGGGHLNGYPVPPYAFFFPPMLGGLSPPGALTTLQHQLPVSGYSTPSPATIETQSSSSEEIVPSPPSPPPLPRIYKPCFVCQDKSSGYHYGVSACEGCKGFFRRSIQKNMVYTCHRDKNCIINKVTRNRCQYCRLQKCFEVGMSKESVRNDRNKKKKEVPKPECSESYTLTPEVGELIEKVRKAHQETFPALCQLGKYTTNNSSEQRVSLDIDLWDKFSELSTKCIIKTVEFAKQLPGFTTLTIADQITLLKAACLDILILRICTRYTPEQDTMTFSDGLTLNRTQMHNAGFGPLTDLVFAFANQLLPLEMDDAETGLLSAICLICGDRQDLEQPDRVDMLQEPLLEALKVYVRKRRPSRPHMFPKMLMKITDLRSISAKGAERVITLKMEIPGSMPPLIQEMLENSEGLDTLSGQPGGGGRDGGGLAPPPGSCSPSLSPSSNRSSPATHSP
Outline: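 Reporter transcripts, measured by RT-PCR with fluorescent labeling and capillary electrophoresis after 24 h dosing, reflect activity of an exogenous human RARa–GAL4 fusion in transiently transfected HepG2. Fitted for increase relative to DMSO.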

[18] = molecular target: Peroxisome proliferator-activated receptor gamma (Homo sapiens) (UniProt P37231); assay: ATG_PPARg_TRANS: Attagene TRANS-FACTORIAL HepG2 Assay for human Peroxisome Proliferator-activated Receptor-gamma (PPARg) (AID 2283007; active = hit-call score of the fitted dose curve at least 0.9, where 1 is the maximum)
Chain of Peroxisome proliferator-activated receptor gamma (Homo sapiens) (P37231 whole entry, looked up, the tested form may be a part): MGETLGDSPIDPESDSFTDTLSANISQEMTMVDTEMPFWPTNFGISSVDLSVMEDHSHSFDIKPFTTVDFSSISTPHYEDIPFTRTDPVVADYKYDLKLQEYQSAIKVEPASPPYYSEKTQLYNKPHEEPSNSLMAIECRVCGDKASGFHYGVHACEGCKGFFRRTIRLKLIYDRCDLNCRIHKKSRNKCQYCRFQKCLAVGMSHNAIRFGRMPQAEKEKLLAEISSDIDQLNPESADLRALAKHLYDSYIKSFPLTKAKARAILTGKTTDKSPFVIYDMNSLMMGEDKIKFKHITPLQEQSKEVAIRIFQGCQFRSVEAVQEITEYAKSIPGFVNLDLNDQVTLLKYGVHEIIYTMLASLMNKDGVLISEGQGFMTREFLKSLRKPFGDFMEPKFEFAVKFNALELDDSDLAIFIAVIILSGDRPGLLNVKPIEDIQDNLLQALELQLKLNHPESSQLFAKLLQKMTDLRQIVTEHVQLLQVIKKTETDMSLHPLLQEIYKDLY
Outline: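 Gain-of-signal endpoint relative to DMSO, derived from reporter mRNA levels quantified by RT-PCR and capillary electrophoresis. Cells were HepG2 transiently expressing a chimeric NR-Gal4 construct with GAL4-UAS reporters, exposed to chemicals for 24 h.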

Measured: AC50

OC(Cn1cncn1)(Cn1cncn1)c1ccc(F)cc1F
inactive: [1] | [2] | [3] | [4] | [5] | [6] | [7] | [8] | [9] | [10] | [11] | [12] | [13] | [14]

O=S(=O)(O)c1ccc(N=Nc2c(O)ccc3cc(S(=O)(=O)O)ccc23)cc1
inactive: [1] | [2] | [3] | [4] | [6] | [8] | [9] | [10] | [11] | [15] | [16] | [12] | [17] | [13] | [14]

O=C(O)c1ccc2c(c1)nc(C(=O)NC1CCN(C3CC3)CC1)n2Cc1cc(-c2ccc(Cl)s2)on1
active: [18] 1030 nM
inactive: [1] | [2] | [3] | [4] | [6] | [7] | [8] | [9] | [10] | [11] | [15] | [16] | [12] | [13]

FC(F)C(F)(F)COCC1CO1 (centres undefined)
inactive: [1] | [2] | [3] | [4] | [5] | [6] | [7] | [8] | [9] | [10] | [11] | [16] | [12] | [13] | [18]

Reference: PubChem BioAssay (EPA / NIEHS)
